We go through eight molecules from PubChem BioAssay (NCI).

This is part of a sample that, as a whole, favours compounds with a hit. Of some 83,000 tested, about 20% had one in any assay.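 Compound tested at a single concentration for 48 hours in 96-well plates; a percent growth value below 10 was scored as active.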 Values without a mark were called inactive. Activity calls are given as the source filed them.

Some test systems named below: SK-MEL-2 melanoma; EKVX NSCLC; SN12C renal; UO-31 renal; TK-10 renal; ACHN renal; CAKI-1 renal; A498 renal; CCRF-CEM leukemia; MOLT-4 leukemia; SR leukemia; RPMI-8226 leukemia; OVCAR-5 ovarian; OVCAR-4 ovarian; SK-OV-3 ovarian; IGROV1 ovarian; OVCAR-3 ovarian; HS 578T breast; NCI/ADR-RES ovarian; OVCAR-8 ovarian.
Holding throughout (assay): NCI-60 one-dose screen, 48 h (100 = growth as untreated, 0 = no growth, -100 = all killed)
Holding throughout (conditions): 10 µM unless noted

Take `Cn1ccnc1C(=O)/C=C/c1ccc(C(=O)Nc2nc3ccccc3[nH]2)cc1`: the growth in the assay with SK-MEL-2 melanoma was 85.4%; in the assay on EKVX NSCLC it was 62.3%; in the assay on SN12C renal it was 51.7%; with UO-31 renal, 28.3%; in the assay with TK-10 renal it was 66.5%; in the assay on ACHN renal, 49.3%. Also, the growth with CAKI-1 renal is 18.6%; with A498 renal it was 51.1%; with CCRF-CEM leukemia it was 15.4%; with MOLT-4 leukemia, 45.2%; in the assay on SR leukemia, 11.2%; in the assay on RPMI-8226 leukemia, 10.7%. Besides, the growth in the assay with OVCAR-5 ovarian is 59.9%; with OVCAR-4 ovarian it was 36.7%; in the assay with SK-OV-3 ovarian, 77.2%; in the assay with IGROV1 ovarian it was 36%; with OVCAR-3 ovarian, 7.54% (active); with HS 578T breast, 40.2%. Further, in the assay with NCI/ADR-RES ovarian, the growth is 24.6%.

On to `COc1c(O)cc2c(c1CC=C(C)C)OC(=O)c1c(cc(O)c(CC=C(C)C)c1O)O2`, for which the growth in the assay with SK-MEL-2 melanoma was 55.5%; in the assay with EKVX NSCLC, 78.5%; with SN12C renal, 10.4%; in the assay on UO-31 renal, 45.1%; with TK-10 renal, 42%; in the assay with ACHN renal, 30.2%. Further, the growth was 50.6% in the assay with CAKI-1 renal; 116% with A498 renal; 32.2% in the assay on CCRF-CEM leukemia; 20.6% with MOLT-4 leukemia; -21.4% (active) in the assay on SR leukemia; 42.4% in the assay with OVCAR-8 ovarian. The growth with OVCAR-5 ovarian is 72%; in the assay with OVCAR-4 ovarian, 43.8%; with SK-OV-3 ovarian it was 86.7%; in the assay with IGROV1 ovarian, 69.6%; with OVCAR-3 ovarian, 34.2%; in the assay with NCI/ADR-RES ovarian, -13.7% (active).

For `O=C(NCCCl)NCCN1c2nc3ccccc3cc2Sc2cc3ccccc3nc21`, the growth in the assay with SK-MEL-2 melanoma is 40.5%; with EKVX NSCLC it was 54.7%; in the assay with SN12C renal, 67.3%; with UO-31 renal, -5.97% (active); with TK-10 renal, 99.2%; in the assay on ACHN renal, 64.8%. Moreover, the growth in the assay with CAKI-1 renal was 248%; with A498 renal, 80.3%; in the assay with CCRF-CEM leukemia, 20.5%; in the assay with MOLT-4 leukemia, -9.47% (active); in the assay on SR leukemia, 35.9%; in the assay on RPMI-8226 leukemia, 42%. The growth is 56.2% in the assay with OVCAR-8 ovarian; 82.2% in the assay on OVCAR-5 ovarian; 77.1% in the assay with SK-OV-3 ovarian; 142% in the assay with OVCAR-3 ovarian; 58% in the assay with HS 578T breast; 57.4% with NCI/ADR-RES ovarian.

On to `O=C(O)CNC(=O)C1(N2C(=O)c3ccccc3C2=O)CCCC1`, for which the growth in the assay with SK-MEL-2 melanoma is 101%; in the assay with EKVX NSCLC it was 104%; in the assay on SN12C renal, 99%; in the assay with UO-31 renal it was 94.1%; in the assay with TK-10 renal it was 99.6%; in the assay on ACHN renal, 108%. Further, the growth in the assay on CAKI-1 renal was 98.5%; in the assay with A498 renal it was 100%; in the assay with CCRF-CEM leukemia it was 88.8%; with MOLT-4 leukemia, 101%; in the assay with SR leukemia, 99.3%; in the assay on OVCAR-8 ovarian, 104%. In addition, the growth was 101% with OVCAR-5 ovarian; 99.4% in the assay with OVCAR-4 ovarian; 111% with SK-OV-3 ovarian; 119% in the assay with IGROV1 ovarian; 128% in the assay on HS 578T breast; 110% in the assay with NCI/ADR-RES ovarian.

As to `C=C1CCC2C3(C)COC(c4ccccc4)OC3CCC2(C)C1C/C=C1/C(=O)OCC1OC(C)=O` (stereo unspecified), the growth in the assay with SK-MEL-2 melanoma is 95.1%; in the assay with EKVX NSCLC, 104%; in the assay with SN12C renal, 80.6%; in the assay with UO-31 renal, 81.6%; in the assay on TK-10 renal it was 56.8%; with ACHN renal, 92.4%. Besides, the growth in the assay on CAKI-1 renal was 106%; with A498 renal it was 103%; in the assay with CCRF-CEM leukemia, 2.16% (active); in the assay with MOLT-4 leukemia, 77.1%; in the assay with SR leukemia it was 78.2%; with OVCAR-8 ovarian, 41.9%. Moreover, the growth in the assay on OVCAR-5 ovarian was 120%; with OVCAR-4 ovarian it was 82.3%; in the assay with SK-OV-3 ovarian, 131%; in the assay on IGROV1 ovarian, 86.8%; in the assay with OVCAR-3 ovarian, 100%; in the assay on NCI/ADR-RES ovarian, 61.3%.

Take `CC1C(C)N(C(=O)CCl)c2ccccc2N1C(=O)CCl` (stereo unspecified): the growth with SK-MEL-2 melanoma was -40.9% (active); in the assay with EKVX NSCLC, -60% (active); with SN12C renal it was -26.6% (active); in the assay on UO-31 renal, -84.8% (active); in the assay on TK-10 renal, -87.4% (active); in the assay with ACHN renal, -91.5% (active). Besides, the growth in the assay on CAKI-1 renal is -79.7% (active); with A498 renal it was -83.5% (active); in the assay with CCRF-CEM leukemia, -34.6% (active); in the assay on MOLT-4 leukemia it was -26.5% (active); with SR leukemia, -29.6% (active); in the assay on OVCAR-8 ovarian, -20.8% (active). Besides, the growth with OVCAR-5 ovarian is -77.5% (active); in the assay with SK-OV-3 ovarian, -20.4% (active); in the assay with IGROV1 ovarian, -54.6% (active); with OVCAR-3 ovarian it was -91.1% (active); in the assay with HS 578T breast, -28.3% (active); with NCI/ADR-RES ovarian it was -7.93% (active).

In the case of `CCCn1c(N)c(C(=O)CNc2ccc(I)cc2)c(=O)[nH]c1=O`, the growth was -7.88% (active) in the assay with SK-MEL-2 melanoma; 77.9% with EKVX NSCLC; 44.6% with SN12C renal; 30.1% in the assay on UO-31 renal; 59% with TK-10 renal; 50.7% with ACHN renal. Besides, the growth with CAKI-1 renal was 58.3%; in the assay on A498 renal, 49.2%; with CCRF-CEM leukemia, 55.9%; in the assay with MOLT-4 leukemia, 29.2%; with SR leukemia, 139%; with RPMI-8226 leukemia, 29.1%. Also, the growth in the assay on OVCAR-8 ovarian was 49.5%; in the assay on OVCAR-4 ovarian, 74.4%; in the assay with SK-OV-3 ovarian, 56%; in the assay on OVCAR-3 ovarian, 64.9%; in the assay on HS 578T breast it was 44.3%; in the assay on NCI/ADR-RES ovarian, 77.1%.

In the case of `C[C@@H]1CN(c2nc3c(cc2F)c(=O)c(C(=O)O)cn3C(C)(C)C)C[C@H](C)N1`, the growth with SK-MEL-2 melanoma was 97.1%; in the assay on EKVX NSCLC, 104%; with SN12C renal it was 104%; in the assay on UO-31 renal, 94.2%; with TK-10 renal, 102%; in the assay on ACHN renal, 99.8%. Further, the growth in the assay on CAKI-1 renal was -7.72% (active); in the assay with A498 renal, 107%; in the assay on CCRF-CEM leukemia it was 102%; in the assay on MOLT-4 leukemia, 101%; with SR leukemia, 115%; with RPMI-8226 leukemia, 114%. Moreover, the growth in the assay on OVCAR-8 ovarian was 94.8%; with OVCAR-4 ovarian, 104%; in the assay on SK-OV-3 ovarian, 105%; in the assay with IGROV1 ovarian, 121%; in the assay on OVCAR-3 ovarian, 104%; in the assay on HS 578T breast, 67.2%. Besides, in the assay with NCI/ADR-RES ovarian, the growth was 80.6%.
